Assay results: the supplement of paper PMC6763611

Test system: Plasmodium falciparum NF54
Test: growth inhibition relative to untreated control; higher = more inhibition
Conditions: 72 h
In short: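 Two media were used: minimal RPMI, and minimal RPMI carrying the chorismate end-products folate, pABA, pHBA, tyrosine, phenylalanine and tryptophan at 2.2 μM, 7.3 μM, 7.3 μM, 111 μM and 90 μM for the first five. In these media, P. falciparum NF54 ring stages (1% hematocrit, 1% parasitemia, 100 μL/well) were exposed in dark 96-well half-area plates to a single 5 μM or 1 μM test-compound dose for 72 h at 37 °C. Growth inhibition was then assessed with SYBR Green against untreated wells, subtracting background from uninfected erythrocytes.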

[1] = 1 µM, MM + chorismate end-products (CM screening medium)
[2] = 5 µM, MM + chorismate end-products (CM screening medium)

Row | Structure (SMILES) | growth inhibition [1] [%] | growth inhibition (1 µM, minimal medium (MM)) [%] | growth inhibition [2] [%] | growth inhibition (5 µM, minimal medium (MM)) [%]
1 | CO/N=C(\C(=O)OC)c1ccccc1CO/N=C(\C)c1cccc(C(F)(F)F)c1 | 98 | 96.6 | 91.5 | 91.8
2 | CO/C=C(/C(=O)OC)c1ccccc1Oc1cc(Oc2ccccc2C#N)ncn1 | 96 | 94.7 | 90.4 | 92.2
3 | Cc1nn(C)c(C)c1NS(=O)(=O)c1c(Cl)cc(-c2ccnc(N3CCNCC3)c2)cc1Cl | 55.7 | 79.5 | 84.1 | 89.6
4 | Cc1cccc(C(=O)Nc2ccnc(N(C)C3CCN(CC(C)C)CC3)c2)c1 | > 100 | 61.7 | 94.8 | 92.4
5 | O=C1O[C@@H](COc2ccon2)CN1c1cc(F)c(C2=CCN(Cc3ccccc3)CC2)c(F)c1 | 13.6 | < 0 | 54.4 | 28.6
6 | CO[C@@H]1CN(c2ccc(C#CC3(O)CN4CCC3CC4)c(Cc3ccccc3)n2)C[C@H]1O (stereo partly specified) | 33.3 | < 0 | 42.8 | 9.06
7 | Cc1nn(Cc2ccccc2)c(Cl)c1C(=O)NC1CCCCCC1 | 16.8 | < 0 | < 0 | < 0
8 | CC1(C)OB(O)c2ccc(C3=NOC(c4cc(Cl)c(F)c(Cl)c4)(C(F)(F)F)C3)cc21 (stereo unspecified) | 53.3 | 48.1 | 53.9 | 11.9
9 | O=C1O[C@@H](CO)CN1c1cc(F)c(C2=CCN(Cc3ccccc3)CC2)c(F)c1 | 19.3 | 23.4 | 45 | 49.9
10 | Cc1cc(C2=NOC(c3cc(Cl)c(F)c(Cl)c3)(C(F)(F)F)C2)ccc1C(=O)NCc1ccc2c(c1)C(C)(C)OB2O (stereo unspecified) | 19.4 | < 0 | 40.8 | 10.9
11 | CC(C)(C)C(O)C(Oc1ccc(-c2ccccc2)cc1)n1cncn1 (stereo unspecified) | 46.2 | 5.38 | < 0 | < 0
12 | CC1COC(Cn2cncn2)(c2ccc(Oc3ccc(Cl)cc3)cc2Cl)O1 (stereo unspecified) | 22 | 38.1 | 67.8 | 33.6
13 | CCc1nn(C)c(C(=O)NCc2ccc(Oc3ccc(C)cc3)cc2)c1Cl | < 0 | 3.68 | < 0 | < 0
14 | Nc1c2c(nc3sc4c(c13)CCCC4)CCCC2 | 2.72 | 13.8 | 52.3 | 13.1
